The values that follow come from PubChem BioAssay (EPA / NIEHS).

“And” between values parts separate entries of the source, which are not always exact repeats. Equal entries are not always repeated. Results filed as inconclusive are left out. Some structures have more than one record in an assay (separate samples or runs), and their calls can disagree. The source made the active and inactive calls. The calls were made as follows, unless noted: active = hit-call score of the fitted dose curve at least 0.9, where 1 is the maximum; inconclusive = response in the unintended direction; inactive = score below 0.9.

Read-out in assay [1]: Thyroid Hormone Responsive (THRSP), THRSP (gene 7069)
Briefly: LTEA_HepaRG_THRSP: Life Technologies and Expression Analysis (LTEA) Assay for Thyroid Hormone Responsive (THRSP) using HepaRG (AID 2283536; active = hit-call score of the fitted dose curve at least 0.9, where 1 is the maximum; inactive = score below 0.9). The following applies: mRNA level, 48 h; actives raise or lower the signal. In a few lines: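 Differentiated HepaRG cells treated 48 h in serum-free induction medium with 8 half-log concentrations up to 100 uM (0.5% DMSO), duplicates. THRSP mRNA by TaqMan qRT-PCR normalised to ACTB, GAPDH, POLR2A; bidirectional fit versus DMSO.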

Read-out in assay [2]: Cellular tumor antigen p53 (Homo sapiens) (UniProt P04637)
Description: LTEA_HepaRG_TP53: Life Technologies and Expression Analysis (LTEA) Assay for Tumor Protein P53 (TP53) using HepaRG (AID 2283537; active = hit-call score of the fitted dose curve at least 0.9, where 1 is the maximum; inactive = score below 0.9). The conditions noted are these: mRNA level, 48 h; actives raise or lower the signal. In outline:
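Gain or loss of TP53 mRNA signal is scored relative to 0.5% DMSO after 48 h chemical treatment of HepaRG liver cells, tested in duplicate at eight half-log concentrations up to 100 uM.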

Read-out in assay [3]: UDP glucuronosyltransferase (UGT1A1), UGT1A1 (gene 54658)
Briefly: LTEA_HepaRG_UGT1A1: Life Technologies and Expression Analysis (LTEA) Assay for UDP glucuronosyltransferase (UGT1A1) using HepaRG (AID 2283538; active = hit-call score of the fitted dose curve at least 0.9, where 1 is the maximum; inactive = score below 0.9). The conditions noted are these: mRNA level, 48 h; actives raise or lower the signal. In outline:
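Human liver HepaRG cultures receive test chemical for 48 h, up to 100 uM in 0.5% DMSO, with phenobarbital induction controls. UGT1A1 mRNA is measured by qRT-PCR and normalized to ACTB, GAPDH and POLR2A.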

Read-out in assay [4]: UDP glucuronosyltransferase (UGT1A6), UGT1A6 (gene 54578)
Briefly: LTEA_HepaRG_UGT1A6: Life Technologies and Expression Analysis (LTEA) Assay for UDP glucuronosyltransferase (UGT1A6) using HepaRG (AID 2283539; active = hit-call score of the fitted dose curve at least 0.9, where 1 is the maximum; inactive = score below 0.9). The following applies: mRNA level, 48 h; actives raise or lower the signal. In outline:
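Differentiated HepaRG cells, ~100,000/well, were exposed for 48 h in serum-free induction medium with 0.5% DMSO to 8-point half-log series topping at 100 uM, in duplicate. mRNA measured by Fluidigm TaqMan qRT-PCR, normalized to ACTB, GAPDH and POLR2A.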

Read-out in assay [5]: X-box binding protein 1 (XBP1), XBP1 (gene 7494)
Briefly: LTEA_HepaRG_XBP1: Life Technologies and Expression Analysis (LTEA) Assay for X-box binding protein 1 (XBP1) using HepaRG (AID 2283540; active = hit-call score of the fitted dose curve at least 0.9, where 1 is the maximum; inactive = score below 0.9). The following applies: mRNA level, 48 h; actives raise or lower the signal. In outline:
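Differentiated human HepaRG cells in serum-free induction medium exposed 48 h in duplicate to eight half-log concentrations up to 100 uM in 0.5% DMSO. XBP1 mRNA measured by Fluidigm TaqMan qRT-PCR, normalized to ACTB, GAPDH, POLR2A; bidirectional fitting against DMSO.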

A short description of assay [6]: LTEA_HepaRG_LDH_cytotoxicity: Cytotoxicity Assessment in the Life Technologies and Expression Analysis (LTEA) Assay (AID 2283563).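 As to AC50: LDH activity released into spent culture medium as a marker of cell death.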 In outline:
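Differentiated HepaRG cells in serum-free induction medium, exposed 48 h in duplicate to 8 half-log concentrations up to 100 uM in 0.5% DMSO. Cytotoxicity from LDH measured in spent medium, fit relative to DMSO.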

Assay [7] in a line: ATG_XTT_Cytotoxicity: Cytotoxicity Assessment in the Attagene TRANS-FACTORIAL HepG2 Assay (AID 2283584). In outline:
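HepG2 cells transiently transfected with GAL4-UAS multiple reporter units, dosed 24 h; cytotoxicity read by XTT as loss of signal versus DMSO baseline.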

The nature of assay [8]: TOX21_p53_BLA_p2_viability: Viability Assessment in the Tox21 HCT-116 p53 Agonism Beta-lactamase Assay, Phase 2 (AID 2283591).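 Also: compound exposure lasted 16 h at 37 °C; actives lower the ATP signal meaning cytotoxicity.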 In outline:
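HCT116 p53-bla cells, 4000/well, dosed after 5 h plating (217-fold dilution of DMSO stocks) and incubated 16 h at 37C. Viability taken as cellular ATP by CellTiter-Glo luminescence after 30 min RT; signal loss marks cytotoxicity.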

Assay [9] deals with Cellular tumor antigen p53 (Homo sapiens) (UniProt P04637). Briefly: TOX21_p53_BLA_p2_ratio: Tox21 HCT-116 p53 Agonism Beta-lactamase Assay, Ratio, Phase 2 (AID 2283592). In a few lines: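 HCT-116 cells with p53-responsive beta-lactamase reporter, 4000 cells/well, preincubated 5 h, then compound in DMSO (217-fold dilution) for 16 h at 37C. CCF4-AM substrate 2 h at room temperature; 460/530 nm emission ratio fitted upward versus DMSO.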

The nature of assay [10]: TOX21_p53_BLA_p3_viability: Viability Assessment in the Tox21 HCT-116 p53 Agonism Beta-lactamase Assay, Phase 3 (AID 2283593).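 Also: cells exposed to compound for 16 h before reading.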 In outline: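 HCT116 cells, 4000/well, dosed 5 h after plating by pin transfer (217-fold dilution from DMSO stock) and incubated 16 h at 37C, 5% CO2. Viability read as ATP luminescence with CellTiter-Glo after 30 min at room temperature.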

Chain of Cellular tumor antigen p53 (Homo sapiens) (P04637 whole entry, looked up): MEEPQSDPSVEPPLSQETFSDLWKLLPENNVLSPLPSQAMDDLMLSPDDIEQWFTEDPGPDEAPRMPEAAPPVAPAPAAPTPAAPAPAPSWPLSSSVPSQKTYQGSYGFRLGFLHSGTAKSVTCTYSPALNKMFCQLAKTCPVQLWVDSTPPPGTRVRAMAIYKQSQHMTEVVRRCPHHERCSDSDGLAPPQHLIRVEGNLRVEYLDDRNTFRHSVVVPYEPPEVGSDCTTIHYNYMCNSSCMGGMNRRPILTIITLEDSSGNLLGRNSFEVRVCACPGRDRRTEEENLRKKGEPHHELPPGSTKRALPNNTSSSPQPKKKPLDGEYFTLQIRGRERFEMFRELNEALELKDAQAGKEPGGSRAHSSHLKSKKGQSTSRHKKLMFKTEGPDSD

With `CC/C(=C(/CC)c1ccc(O)cc1)c1ccc(O)cc1`, the concentration at half-maximal activity (AC50) (as a rule, the concentration giving half of the maximal activity seen) in [1] was 21.7 µM (active); in assay [3], 93.9 µM (active); in assay [4], 76.7 µM (active); in assay [5] it was 89.9 µM (active); in assay [6], 89.2 µM (active); in assay [8] it was 62 µM (active) and 73.4 µM (active). Further, the AC50 in assay [9] is 3.29 µM (active) and 5.64 µM (active). For the same molecule, the molecule was classed as inactive in assay [2], in assay [7] and in assay [10].

On to `CC(C)(O)c1ccc(CNC(=O)c2cccnc2Oc2ccc3nonc3c2)cc1`, for which the AC50 is 60.8 µM (active) in assay [1] and 9.41 µM (active) in [3]. Further, the result in [2], in assay [4], in assay [5], in assay [6], in assay [8] and in [9] was inactive.

On to `Oc1ccc2ccccc2c1`, for which the molecule was classed as inactive in assay [1], in assay [2], in assay [3], in [5], in [6] and in assay [7]. In [8], the call was inactive.

Consider `Cc1occc1C(=O)Nc1ccc(C(=O)N2CCC(F)(F)/C(=C\C(=O)N3CCC(N4CCCCC4)CC3)c3ccccc32)cc1`, for which the call in assay [1], in [2], in [4], in assay [5], in assay [8] and in assay [9] was inactive. For the same molecule, the molecule was classed as inactive in [10]. Also, the concentration at half-maximal activity (AC50) is 54.3 µM (active) in assay [3] and 49.6 µM (active) in assay [6].

Take `CCCOC(=O)c1cc(O)c(O)c(O)c1`: the result in [1], in [2], in assay [4], in [5], in [6] and in assay [8] was inactive. Further, the outcome in assay [9] and in assay [10] was inactive. Also, the concentration at half-maximal activity (AC50) in [3] is 1.73 µM (active).

On to `O=CCCCC=O`, for which the molecule was called inactive in assay [1], in assay [2], in assay [3], in [4], in assay [5] and in assay [6]. The molecule was called inactive in assay [7], in assay [8], in assay [9] and in [10]. The AC50 in [10] is 83.5 µM (active) and 84.6 µM (active).

In the case of `O=C(O)c1ccccc1-n1cc(C(=O)O)c(=O)c2cc(Nc3c(F)cc(F)cc3Cl)c(Cl)cc21`, the outcome in assay [1], in [2], in assay [3], in assay [5], in assay [6] and in [9] was inactive. Besides, the AC50 in assay [4] is 0.0904 µM (active).

On to `CCCCOC(=O)c1ccc(O)cc1`, for which the molecule was classed as inactive in [1], in assay [2], in assay [3], in [4], in [5] and in [6]. Further, the call in assay [7], in [8], in assay [9] and in assay [10] was inactive.

On to `CC[C@@H]1C[C@H](N(Cc2cc(C(F)(F)F)cc(C(F)(F)F)c2)C(C)=O)c2cc(C(F)(F)F)ccc2N1C(=O)OC(C)C`, for which the call in assay [1], in assay [2], in [5] and in [6] was inactive. Besides, the AC50 in assay [3] is 0.546 µM (active).

With `CCN(Cc1cccnc1)C(=O)c1cccc(Cl)c1[C@]1(C)C(=O)N(Cc2ccc(OC)cc2OC)c2ccc(Cl)cc21`, the half-maximal activity concentration (AC50) in assay [1] is 24 µM (active); in assay [2] it was 11.6 µM (active); in assay [3] it was 25.2 µM (active); in [4] it was 16.7 µM (active); in assay [5], 24.6 µM (active); in [6], 25.5 µM (active). Moreover, the outcome in assay [8] and in assay [10] was inactive.

For `O=c1ccc2ccccc2o1`, the molecule was classed as inactive in assay [1], in assay [2], in assay [4], in [5], in assay [6] and in assay [8]. Besides, in assay [9], the result was inactive. In addition, the AC50 in [3] was 65.4 µM (active).

Turning to `OCCO`, the result in assay [1], in assay [3], in assay [4], in [5], in assay [6] and in assay [7] was inactive. Also, the result in assay [8] and in assay [10] was inactive. Also, in assay [2], the AC50 was 9.97 µM (active).

Turning to `CCCCCCCCCCCC[N+](C)(C)C`, the molecule was classed as inactive in assay [1], in [5], in [7] and in assay [10]. The AC50 is 81.9 µM (active) in assay [2]; 88.3 µM (active) in assay [3]; 89.9 µM (active) in [4]; 90.4 µM (active) in [6]; 85.2 µM (active) and 79.6 µM (active) and 73.5 µM (active) in assay [8]; 85.3 µM (active) in assay [10].

In the case of `CCN(CC)C(=O)c1cc(S(=O)(=O)Cc2ccccc2)c(N2CCC(c3ccccc3)CC2)cc1N(CC)CCN(C)C`, the AC50 in assay [1] was 6.01 µM (active); in [2], 30.7 µM (active); in assay [3], 19 µM (active); in assay [4] it was 30 µM (active); in [5], 28.8 µM (active); in [6], 31.1 µM (active). The half-maximal activity concentration (AC50) was 29.4 µM (active) and 33.5 µM (active) in assay [8]; 30.3 µM (active) in assay [10]. The outcome in assay [9] and in assay [10] was inactive.

For the molecule `CCO[Si](CCCNC(N)=O)(OCC)OCC`, the outcome in assay [1], in [2], in assay [3], in [4], in assay [5] and in [6] was inactive. Further, the molecule was called inactive in assay [7], in assay [8] and in assay [10].

In the case of `COCC(C)OCC(C)OCC(C)O` (centres undefined), the result in [1], in [2], in assay [3], in [4], in assay [5] and in assay [6] was inactive. The result in assay [7] was inactive.

As for `CCCCCCCCCCCO`, the outcome in [1], in assay [2], in assay [3], in assay [4], in [5] and in [6] was inactive. The molecule was called inactive in assay [7], in assay [8] and in assay [10].

Consider `COc1cc(C(=O)NC2CCN(C)CC2)ccc1Nc1ncc2c(n1)N(C1CCCC1)CC(F)(F)C(=O)N2C`, for which the AC50 in [1] was 0.923 µM (active); in assay [2], 8 µM (active); in assay [3] it was 21 µM (active); in assay [4], 8.85 µM (active); in assay [5], 10.8 µM (active); in assay [6], 16.5 µM (active). For the same molecule, the results for the concentration at half-maximal activity (AC50) in [8] and in assay [10] were 47.4 µM (active) and 55.2 µM (active), respectively. The call in [7] was inactive.

As for `c1ccc2n[nH]nc2c1`, the molecule was classed as inactive in assay [1], in assay [2], in assay [3], in assay [4], in assay [5] and in assay [6]. Besides, the molecule was classed as inactive in assay [7], in assay [8] and in [10].
